Assay results published in PubChem BioAssay (EPA / NIEHS).
Inconclusive results are not listed. Active and inactive are the calls of the source. The calls were made as follows: active = hit-call score of the fitted dose curve at least 0.9, where 1 is the maximum; inconclusive = response in the unintended direction; inactive = score below 0.9.

molecular target: human CYP2C9, CYP2C9 (gene 1559) (UniProt P11712); assay: NVS_ADME_hCYP2C9: NovaScreen (NVS) CYP450-related Enzyme Activity (ADME) Assay for human CYP2C9 (AID 2283108)
How it was run: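 Fluorescence readout of CYP2C9 activity (SF9-expressed human enzyme) at 0.75 h. The primary screen used 10 uM in duplicate, with concentration-response follow-up for actives; acetonitrile was the negative control.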

Chain of human CYP2C9, CYP2C9 (gene 1559) (P11712 whole entry, looked up): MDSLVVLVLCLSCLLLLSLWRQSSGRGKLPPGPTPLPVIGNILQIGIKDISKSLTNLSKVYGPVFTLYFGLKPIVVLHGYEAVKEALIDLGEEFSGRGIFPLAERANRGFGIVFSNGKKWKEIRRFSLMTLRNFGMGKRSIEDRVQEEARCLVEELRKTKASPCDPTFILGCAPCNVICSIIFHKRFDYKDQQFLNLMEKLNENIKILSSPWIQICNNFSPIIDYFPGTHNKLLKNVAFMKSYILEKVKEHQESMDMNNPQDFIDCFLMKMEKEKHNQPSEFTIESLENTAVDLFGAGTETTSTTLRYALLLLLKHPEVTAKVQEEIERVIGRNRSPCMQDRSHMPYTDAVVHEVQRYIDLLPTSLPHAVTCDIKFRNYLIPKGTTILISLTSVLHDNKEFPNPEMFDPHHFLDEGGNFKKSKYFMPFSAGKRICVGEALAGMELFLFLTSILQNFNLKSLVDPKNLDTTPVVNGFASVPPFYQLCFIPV

Row | Structure (SMILES) | outcome | AC50
1 | S=C1NCCN1 | inactive | 
2 | CCOP(=S)(OCC)OC(Cl)C(Cl)(Cl)Cl (stereo not drawn) |  | 10 µM (active)
3 | COP(=O)(OC)OC(Br)C(Cl)(Cl)Br (stereo not drawn) | inactive | 
4 | COc1cccc(C(=O)NN(C(=O)c2cc(C)cc(C)c2)C(C)(C)C)c1C | inactive | 
5 | CC(C)=CC1C(C(=O)OCN2C(=O)C3=C(CCCC3)C2=O)C1(C)C (stereo not drawn) |  | 10 µM (active)
6 | CCC(=NOC/C=C/Cl)C1=C(O)CC(C2CCOCC2)CC1=O (stereo not drawn) | inactive | 
7 | CC1(C(=O)Nc2ccc(O)c(Cl)c2Cl)CCCCC1 |  | 2.58 µM (active)

molecular target: Cytochrome P450 2C19 (Homo sapiens) (UniProt P33261); assay: NVS_ADME_hCYP2C19: NovaScreen (NVS) CYP450-related Enzyme Activity (ADME) Assay for human CYP2C19 (AID 2283113);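 as to AC50: potency for inhibition seen as loss of fluorescent signal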
How it was run: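 Compounds first screened in duplicate at 10 uM, then confirmed in concentration series. Insect-cell-expressed human CYP2C19 turned over a fluorogenic substrate, and fluorescence was read after 1 h. Inhibition taken as signal loss relative to acetonitrile.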

Row | Structure (SMILES) | outcome | AC50
8 | S=C1NCCN1 | inactive | 
9 | CSC1=N[C@@](C)(c2ccccc2)C(=O)N1Nc1ccccc1 |  | 0.776 µM (active)
10 | CC(=NC#N)N(C)Cc1ccc(Cl)nc1 |  | 10 µM (active)
11 | CCOP(=O)(OCC)Oc1cc(C)nc(C(C)C)n1 |  | 10 µM (active)
12 | COP(=O)(OC)OC(Br)C(Cl)(Cl)Br (stereo not drawn) |  | 7.79 µM (active)
13 | COc1ccc(C(=CC(=O)N2CCOCC2)c2ccc(Cl)cc2)cc1OC |  | 7.59 µM (active)
14 | COc1cccc(C(=O)NN(C(=O)c2cc(C)cc(C)c2)C(C)(C)C)c1C |  | 2.58 µM (active)
15 | CCOP(=O)(SC(C)CC)N1CCSC1=O (stereo not drawn) |  | 6.44 µM (active)
16 | CC(C)[C@H](C(=O)O[C@H](C#N)c1cccc(Oc2ccccc2)c1)c1ccc(Cl)cc1 |  | 8.22 µM (active)
17 | C=C(C)[C@H]1Cc2c(ccc3c2O[C@@H]2COc4cc(OC)c(OC)cc4[C@@H]2C3=O)O1 |  | 0.434 µM (active)
18 | CSc1nnc(C(C)(C)C)c(=O)n1N | inactive | 
19 | CON=C(C(=O)OC)c1ccccc1CON=C(C)c1cccc(C(F)(F)F)c1 |  | 2.26 µM (active)
20 | CC(C)=CC1C(C(=O)OCN2C(=O)C3=C(CCCC3)C2=O)C1(C)C (stereo not drawn) |  | 6.88 µM (active)
21 | CCOP(=S)(OCC)Oc1cc(C)nc(C(C)C)n1 |  | 4.82 µM (active)
22 | CCCCOC(=O)[C@@H](C)Oc1ccc(Oc2ccc(C#N)cc2F)cc1 |  | 10 µM (active)
23 | CC1(C(=O)Nc2ccc(O)c(Cl)c2Cl)CCCCC1 |  | 6.6 µM (active)

molecular target: rat CYP2C13, Cyp2c13 (gene 171521) (UniProt P20814); assay: NVS_ADME_rCYP2C13: NovaScreen (NVS) CYP450-related Enzyme Activity (ADME) Assay for rat CYP2C13 (AID 2283121)
How it was run: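 Inhibition is read as decreased fluorescent product formation, referenced to acetonitrile vehicle. Cell-free recombinant rat Cyp2c13 reaction ran 0.75 hour; compounds first at 10 uM in duplicate, then concentration series for actives.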

Chain of rat CYP2C13, Cyp2c13 (gene 171521) (P20814 whole entry, looked up): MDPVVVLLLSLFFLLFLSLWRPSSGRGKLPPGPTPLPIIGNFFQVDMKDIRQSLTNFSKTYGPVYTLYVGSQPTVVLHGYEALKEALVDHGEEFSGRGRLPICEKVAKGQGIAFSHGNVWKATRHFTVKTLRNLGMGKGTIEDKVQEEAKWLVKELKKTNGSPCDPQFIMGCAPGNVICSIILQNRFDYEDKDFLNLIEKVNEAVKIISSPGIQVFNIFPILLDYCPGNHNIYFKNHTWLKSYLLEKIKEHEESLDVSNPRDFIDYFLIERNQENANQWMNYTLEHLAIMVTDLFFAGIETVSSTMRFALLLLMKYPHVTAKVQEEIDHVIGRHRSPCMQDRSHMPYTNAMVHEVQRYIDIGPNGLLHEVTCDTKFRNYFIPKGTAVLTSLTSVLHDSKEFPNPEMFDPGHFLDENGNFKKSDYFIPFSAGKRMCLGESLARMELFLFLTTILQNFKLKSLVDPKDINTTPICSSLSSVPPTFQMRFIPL

Row | Structure (SMILES) | outcome | AC50
24 | CC(=NC#N)N(C)Cc1ccc(Cl)nc1 | inactive | 
25 | COc1cccc(C(=O)NN(C(=O)c2cc(C)cc(C)c2)C(C)(C)C)c1C |  | 2.64 µM (active)
26 | C=C(C)[C@H]1Cc2c(ccc3c2O[C@@H]2COc4cc(OC)c(OC)cc4[C@@H]2C3=O)O1 |  | 2.26 µM (active)
27 | CC(C)=CC1C(C(=O)OCN2C(=O)C3=C(CCCC3)C2=O)C1(C)C (stereo not drawn) |  | 8.97 µM (active)
28 | CC1(C(=O)Nc2ccc(O)c(Cl)c2Cl)CCCCC1 |  | 1.37 µM (active)

system: rat CYP3A1, gene 25642; assay: NVS_ADME_rCYP3A1: NovaScreen (NVS) CYP450-related Enzyme Activity (ADME) Assay for rat CYP3A1 (AID 2283126)
How it was run: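 Compounds went first at 10 uM duplicate, then to series with 20 uM maximum. Fluorescence from substrate turnover by the recombinant enzyme was measured 0.5 h post-dosing, inhibition scored against acetonitrile vehicle.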

Row | Structure (SMILES) | AC50 | outcome
29 | O=C(O)c1cc(Oc2ccc(C(F)(F)F)cc2Cl)ccc1[N+](=O)[O-] | 5.89 µM (active) | 
30 | S=C1NCCN1 |  | inactive
31 | CSC1=N[C@@](C)(c2ccccc2)C(=O)N1Nc1ccccc1 | 2.77 µM (active) | 
32 | CCOP(=O)(OCC)Oc1cc(C)nc(C(C)C)n1 |  | inactive
33 | COc1ccc(C(=CC(=O)N2CCOCC2)c2ccc(Cl)cc2)cc1OC | 3.86 µM (active) | 
34 | COc1cccc(C(=O)NN(C(=O)c2cc(C)cc(C)c2)C(C)(C)C)c1C | 0.331 µM (active) | 
35 | CCOP(=O)(SC(C)CC)N1CCSC1=O (stereo not drawn) | 6.64 µM (active) | 
36 | CC(C)=CC1C(C(=O)OCN2C(=O)C3=C(CCCC3)C2=O)C1(C)C (stereo not drawn) |  | inactive
37 | CCOP(=S)(OCC)Oc1cc(C)nc(C(C)C)n1 | 6.82 µM (active) | 

molecular target: rat CYP3A2, Cyp3a2 (gene 266682) (UniProt P05183); assay: NVS_ADME_rCYP3A2: NovaScreen (NVS) CYP450-related Enzyme Activity (ADME) Assay for rat CYP3A2 (AID 2283128)
How it was run: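 Fluorescence readout of extracted rat CYP3A2 activity 0.5 h post-dose, acetonitrile as negative control. Single-point testing in duplicate at 10 uM, followed by concentration series to a 20 uM maximum for actives.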

Chain of rat CYP3A2, Cyp3a2 (gene 266682) (P05183 whole entry, looked up): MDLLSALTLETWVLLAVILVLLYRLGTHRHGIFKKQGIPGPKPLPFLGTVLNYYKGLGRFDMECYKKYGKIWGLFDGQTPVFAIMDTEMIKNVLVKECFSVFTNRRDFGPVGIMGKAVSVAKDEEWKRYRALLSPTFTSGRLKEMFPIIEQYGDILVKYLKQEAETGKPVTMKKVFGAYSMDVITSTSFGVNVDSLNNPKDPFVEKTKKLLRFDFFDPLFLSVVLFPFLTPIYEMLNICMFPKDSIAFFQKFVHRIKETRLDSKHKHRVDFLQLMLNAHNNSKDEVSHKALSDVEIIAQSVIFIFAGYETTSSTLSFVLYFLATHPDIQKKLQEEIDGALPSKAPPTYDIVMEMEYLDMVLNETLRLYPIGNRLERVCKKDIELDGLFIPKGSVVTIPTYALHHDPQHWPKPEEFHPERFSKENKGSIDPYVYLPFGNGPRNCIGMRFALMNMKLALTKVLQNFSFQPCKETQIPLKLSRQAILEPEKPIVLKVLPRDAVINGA

Row | Structure (SMILES) | AC50 | outcome
38 | CSC1=N[C@@](C)(c2ccccc2)C(=O)N1Nc1ccccc1 | 7.11 µM (active) | 
39 | COc1ccc(C(=CC(=O)N2CCOCC2)c2ccc(Cl)cc2)cc1OC | 6.54 µM (active) | 
40 | CN(C)NC(=O)CCC(=O)O |  | inactive
41 | COc1cccc(C(=O)NN(C(=O)c2cc(C)cc(C)c2)C(C)(C)C)c1C | 0.651 µM (active) | 
42 | CCOP(=O)(SC(C)CC)N1CCSC1=O (stereo not drawn) | 8.56 µM (active) | 
43 | C=C(C)[C@H]1Cc2c(ccc3c2O[C@@H]2COc4cc(OC)c(OC)cc4[C@@H]2C3=O)O1 | 2.88 µM (active) | 
44 | CC1(C(=O)Nc2ccc(O)c(Cl)c2Cl)CCCCC1 | 3.42 µM (active) | 

molecular target: human Acetylcholinesterase (AChE), ACHE (gene 43) (UniProt P22303); assay: NVS_ENZ_hAChE: NovaScreen (NVS) Enzymatic Assay for human Acetylcholinesterase (AChE) (AID 2283129)
How it was run: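 Actives from a duplicate single-point screen (25 uM) were followed up in concentration series. Enzyme activity read by absorbance (colorimetric) 0.33 hour after dosing, cell-free, normalized to DMSO, with loss of signal scored.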

Chain of human Acetylcholinesterase (AChE), ACHE (gene 43) (P22303 whole entry, looked up): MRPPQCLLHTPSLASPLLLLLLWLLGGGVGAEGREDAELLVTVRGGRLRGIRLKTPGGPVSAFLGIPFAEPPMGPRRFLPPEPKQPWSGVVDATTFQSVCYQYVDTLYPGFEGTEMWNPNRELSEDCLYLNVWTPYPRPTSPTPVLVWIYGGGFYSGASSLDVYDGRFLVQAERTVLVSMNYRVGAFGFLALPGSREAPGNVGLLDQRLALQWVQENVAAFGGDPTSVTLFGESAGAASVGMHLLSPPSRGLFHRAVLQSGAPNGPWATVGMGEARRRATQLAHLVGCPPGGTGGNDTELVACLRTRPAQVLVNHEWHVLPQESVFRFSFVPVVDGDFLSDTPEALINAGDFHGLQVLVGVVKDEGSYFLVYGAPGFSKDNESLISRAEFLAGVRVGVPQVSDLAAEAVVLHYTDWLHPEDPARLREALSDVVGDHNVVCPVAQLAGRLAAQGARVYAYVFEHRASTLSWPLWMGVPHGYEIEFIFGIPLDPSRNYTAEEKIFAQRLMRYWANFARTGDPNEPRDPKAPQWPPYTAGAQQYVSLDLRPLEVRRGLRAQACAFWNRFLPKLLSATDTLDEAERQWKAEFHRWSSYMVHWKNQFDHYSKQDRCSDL

Row | Structure (SMILES) | AC50
45 | CNC(=O)ON=C(C)SC | 25 µM (active)
46 | CCOP(=S)(OCC)OC(Cl)C(Cl)(Cl)Cl (stereo not drawn) | 8.21 µM (active)
47 | CC(=NC#N)N(C)Cc1ccc(Cl)nc1 | 22.4 µM (active)
48 | COP(=O)(OC)OC(Br)C(Cl)(Cl)Br (stereo not drawn) | 3.67 µM (active)
49 | CNC(=O)Oc1cccc2c1OC(C)(C)O2 | 1.36 µM (active)
50 | CNC(=O)ON=C(SC)C(=O)N(C)C | 12 µM (active)

molecular target: Caspase-1 (Homo sapiens) (UniProt P29466); assay: NVS_ENZ_hCASP1: NovaScreen (NVS) Enzymatic Assay for human Caspase 1 (CASP1) (AID 2283132)
How it was run: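 Compounds were first tested in duplicate at 25 uM, with follow-up concentration series up to 50 uM. The bacterially expressed enzyme was read by fluorescence at 1 h post-dosing. Signal loss versus DMSO baseline indicates reduced enzyme activity.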

Chain of Caspase-1 (Homo sapiens) (P29466 whole entry, looked up): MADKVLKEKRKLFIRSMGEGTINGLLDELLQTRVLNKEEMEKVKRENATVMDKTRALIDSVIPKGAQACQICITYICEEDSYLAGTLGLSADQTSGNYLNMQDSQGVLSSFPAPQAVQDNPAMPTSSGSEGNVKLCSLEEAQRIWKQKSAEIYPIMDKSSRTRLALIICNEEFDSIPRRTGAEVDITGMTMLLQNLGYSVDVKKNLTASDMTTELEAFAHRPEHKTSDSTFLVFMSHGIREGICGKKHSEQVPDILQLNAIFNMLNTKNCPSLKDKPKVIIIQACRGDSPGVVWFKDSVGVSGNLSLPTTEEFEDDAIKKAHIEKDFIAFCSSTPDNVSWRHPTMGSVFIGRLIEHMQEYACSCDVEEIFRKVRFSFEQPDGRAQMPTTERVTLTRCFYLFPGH

Row | Structure (SMILES) | outcome | AC50
51 | S=C1NCCN1 | inactive | 
52 | CC(C)[C@H](C(=O)O[C@H](C#N)c1cccc(Oc2ccccc2)c1)c1ccc(Cl)cc1 | inactive | 
53 | CN(C)[C@@H]1C(=O)C(C(N)=O)=C(O)[C@@]2(O)C(=O)C3=C(O)c4c(O)cccc4[C@@](C)(O)[C@H]3[C@H](O)[C@@H]12 |  | 11.6 µM (active)
